# Source: paper PMC11006913
# Key:
# Experiment in all cases: PBM; 200 nM protein, PBS
# Conditions in all cases: dsDNA, one strand shown
# HESX1 [1] = molecular target: HESX1 (Homo sapiens, UniProt Q9UBX0 95-180, R165K)
# HOXB4 [2] = molecular target: HOXB4 (Homo sapiens, UniProt P17483 148-234)
# SHOX [3] = molecular target: SHOX (Homo sapiens, UniProt O15266 103-189)
# HESX1 [4] = molecular target: HESX1 (Homo sapiens, UniProt Q9UBX0 95-180)
# HOXB4 [5] = molecular target: HOXB4 (Homo sapiens, UniProt P17483 148-234, V174I)
# ALX1 [6] = molecular target: ALX1 (Homo sapiens, UniProt Q15699 118-204, L144V)
# ALX3 [7] = molecular target: ALX3 (Homo sapiens, UniProt O95076 139-225, N203Q)
# SHOX [8] = molecular target: SHOX (Homo sapiens, UniProt O15266 103-189, R173C)
# ALX1 [9] = molecular target: ALX1 (Homo sapiens, UniProt Q15699 118-204, L144R)
# ALX3 [10] = molecular target: ALX3 (Homo sapiens, UniProt O95076 139-225)
# PROP1 [11] = molecular target: PROP1 (Homo sapiens, UniProt O75360 56-141)
# HESX1 [12] = molecular target: HESX1 (Homo sapiens, UniProt Q9UBX0 95-180, R109Q)
# PROP1 [13] = molecular target: PROP1 (Homo sapiens, UniProt O75360 56-141, R99H)
# ALX3 [14] = molecular target: ALX3 (Homo sapiens, UniProt O95076 139-225, L168Q)
# HESX1 [15] = molecular target: HESX1 (Homo sapiens, UniProt Q9UBX0 95-180, P111T)
# ALX3 [16] = molecular target: ALX3 (Homo sapiens, UniProt O95076 139-225, L168V)
# PROP1 [17] = molecular target: PROP1 (Homo sapiens, UniProt O75360 56-141, F88S)
# HESX1 [18] = molecular target: HESX1 (Homo sapiens, UniProt Q9UBX0 95-180, F115L)
# ALX1 [19] = molecular target: ALX1 (Homo sapiens, UniProt Q15699 118-204)
# ALX3 [20] = molecular target: ALX3 (Homo sapiens, UniProt O95076 139-225, N203S)
# ALX3 (Homo sapiens, UniProt O95076 139-225, N203S), sequence (O95076 139-225 N203S): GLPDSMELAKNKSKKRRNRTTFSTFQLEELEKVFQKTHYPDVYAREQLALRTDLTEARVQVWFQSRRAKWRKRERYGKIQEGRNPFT
# HOXB4 (Homo sapiens, UniProt P17483 148-234, V174I), sequence (P17483 148-234 V174I): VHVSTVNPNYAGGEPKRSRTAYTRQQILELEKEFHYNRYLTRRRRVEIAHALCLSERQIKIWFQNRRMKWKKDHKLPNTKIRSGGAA
# ALX3 (Homo sapiens, UniProt O95076 139-225, L168V), sequence (O95076 139-225 L168V): as the sequence (O95076 139-225 N203S) above, with L30V, S65N counted along it
# HESX1 (Homo sapiens, UniProt Q9UBX0 95-180, R165K), sequence (Q9UBX0 95-180 R165K): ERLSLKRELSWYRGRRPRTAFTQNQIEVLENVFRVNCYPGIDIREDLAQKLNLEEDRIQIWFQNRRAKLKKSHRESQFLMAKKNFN
# ALX3 (Homo sapiens, UniProt O95076 139-225, N203Q), sequence (O95076 139-225 N203Q): as the sequence (O95076 139-225 N203S) above, with S65Q counted along it
# ALX3 (Homo sapiens, UniProt O95076 139-225), sequence (O95076 139-225): as the sequence (O95076 139-225 N203S) above, with S65N counted along it
# PROP1 (Homo sapiens, UniProt O75360 56-141, R99H), sequence (O75360 56-141 R99H): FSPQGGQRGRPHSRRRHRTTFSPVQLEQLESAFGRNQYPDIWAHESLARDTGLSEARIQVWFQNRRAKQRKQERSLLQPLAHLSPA
# ALX3 (Homo sapiens, UniProt O95076 139-225, L168Q), sequence (O95076 139-225 L168Q): as the sequence (O95076 139-225 N203S) above, with L30Q, S65N counted along it
# HESX1 (Homo sapiens, UniProt Q9UBX0 95-180, F115L), sequence (Q9UBX0 95-180 F115L): as the sequence (Q9UBX0 95-180 R165K) above, with F21L, K71R counted along it
# HESX1 (Homo sapiens, UniProt Q9UBX0 95-180, R109Q), sequence (Q9UBX0 95-180 R109Q): as the sequence (Q9UBX0 95-180 R165K) above, with R15Q, K71R counted along it
# HESX1 (Homo sapiens, UniProt Q9UBX0 95-180), sequence (Q9UBX0 95-180): as the sequence (Q9UBX0 95-180 R165K) above, with K71R counted along it
# ALX1 (Homo sapiens, UniProt Q15699 118-204), sequence (Q15699 118-204): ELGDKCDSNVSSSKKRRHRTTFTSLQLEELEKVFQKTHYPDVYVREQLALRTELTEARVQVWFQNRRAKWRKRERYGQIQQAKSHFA
# SHOX (Homo sapiens, UniProt O15266 103-189), sequence (O15266 103-189): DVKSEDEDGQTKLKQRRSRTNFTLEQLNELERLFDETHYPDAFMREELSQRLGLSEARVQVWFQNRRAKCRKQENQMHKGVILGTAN
# SHOX (Homo sapiens, UniProt O15266 103-189, R173C), sequence (O15266 103-189 R173C): as the sequence (O15266 103-189) above, with R71C counted along it
# HESX1 (Homo sapiens, UniProt Q9UBX0 95-180, P111T), sequence (Q9UBX0 95-180 P111T): as the sequence (Q9UBX0 95-180 R165K) above, with P17T, K71R counted along it
# ALX1 (Homo sapiens, UniProt Q15699 118-204, L144V), sequence (Q15699 118-204 L144V): as the sequence (Q15699 118-204) above, with L27V counted along it
# PROP1 (Homo sapiens, UniProt O75360 56-141, F88S), sequence (O75360 56-141 F88S): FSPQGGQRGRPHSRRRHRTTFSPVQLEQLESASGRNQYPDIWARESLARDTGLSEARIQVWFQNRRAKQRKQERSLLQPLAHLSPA
# ALX1 (Homo sapiens, UniProt Q15699 118-204, L144R), sequence (Q15699 118-204 L144R): as the sequence (Q15699 118-204) above, with L27R counted along it
# PROP1 (Homo sapiens, UniProt O75360 56-141), sequence (O75360 56-141): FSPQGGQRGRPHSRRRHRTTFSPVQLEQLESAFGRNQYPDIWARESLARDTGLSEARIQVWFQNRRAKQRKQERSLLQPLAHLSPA
# HOXB4 (Homo sapiens, UniProt P17483 148-234), sequence (P17483 148-234): as the sequence (P17483 148-234 V174I) above, with I27V counted along it
Sequence,binding signal (HESX1 [1]),binding signal (HOXB4 [2]),binding signal (SHOX [3]),binding signal (HESX1 [4]),binding signal (HOXB4 [5]),binding signal (ALX1 [6]),binding signal (ALX3 [7]),binding signal (SHOX [8]),binding signal (ALX1 [9]),binding signal (ALX3 [10]),binding signal (PROP1 [11]),binding signal (HESX1 [12]),binding signal (PROP1 [13]),binding signal (ALX3 [14]),binding signal (HESX1 [15]),binding signal (ALX3 [16]),binding signal (PROP1 [17]),binding signal (HESX1 [18]),binding signal (ALX1 [19]),binding signal (ALX3 [20])
TAATTACA,"12.5 upbm affinity estimate (log intensity, higher = more binding, comparable within an allelic series)","13.6 upbm affinity estimate (log intensity, higher = more binding, comparable within an allelic series)","12.1 upbm affinity estimate (log intensity, higher = more binding, comparable within an allelic series)","12.6 upbm affinity estimate (log intensity, higher = more binding, comparable within an allelic series)","14.4 upbm affinity estimate (log intensity, higher = more binding, comparable within an allelic series)","11.9 upbm affinity estimate (log intensity, higher = more binding, comparable within an allelic series)","8.51 upbm affinity estimate (log intensity, higher = more binding, comparable within an allelic series)","9.87 upbm affinity estimate (log intensity, higher = more binding, comparable within an allelic series)","11.5 upbm affinity estimate (log intensity, higher = more binding, comparable within an allelic series)","12.7 upbm affinity estimate (log intensity, higher = more binding, comparable within an allelic series)","11.8 upbm affinity estimate (log intensity, higher = more binding, comparable within an allelic series)","9.27 upbm affinity estimate (log intensity, higher = more binding, comparable within an allelic series)","11.5 upbm affinity estimate (log intensity, higher = more binding, comparable within an allelic series)","10.8 upbm affinity estimate (log intensity, higher = more binding, comparable within an allelic series)","11.1 upbm affinity estimate (log intensity, higher = more binding, comparable within an allelic series)","10.3 upbm affinity estimate (log intensity, higher = more binding, comparable within an allelic series)","7.98 upbm affinity estimate (log intensity, higher = more binding, comparable within an allelic series)","7.89 upbm affinity estimate (log intensity, higher = more binding, comparable within an allelic series)","12.5 upbm affinity estimate (log intensity, higher = more binding, comparable within an allelic series)","8.62 upbm affinity estimate (log intensity, higher = more binding, comparable within an allelic series)"
AGTAATTA,"13 upbm affinity estimate (log intensity, higher = more binding, comparable within an allelic series)","13.6 upbm affinity estimate (log intensity, higher = more binding, comparable within an allelic series)","12.7 upbm affinity estimate (log intensity, higher = more binding, comparable within an allelic series)","13.1 upbm affinity estimate (log intensity, higher = more binding, comparable within an allelic series)","14.4 upbm affinity estimate (log intensity, higher = more binding, comparable within an allelic series)","12.2 upbm affinity estimate (log intensity, higher = more binding, comparable within an allelic series)","8.6 upbm affinity estimate (log intensity, higher = more binding, comparable within an allelic series)","10 upbm affinity estimate (log intensity, higher = more binding, comparable within an allelic series)","11.8 upbm affinity estimate (log intensity, higher = more binding, comparable within an allelic series)","12.8 upbm affinity estimate (log intensity, higher = more binding, comparable within an allelic series)","11.9 upbm affinity estimate (log intensity, higher = more binding, comparable within an allelic series)","9.52 upbm affinity estimate (log intensity, higher = more binding, comparable within an allelic series)","11.9 upbm affinity estimate (log intensity, higher = more binding, comparable within an allelic series)","11 upbm affinity estimate (log intensity, higher = more binding, comparable within an allelic series)","11.6 upbm affinity estimate (log intensity, higher = more binding, comparable within an allelic series)","10.6 upbm affinity estimate (log intensity, higher = more binding, comparable within an allelic series)","7.94 upbm affinity estimate (log intensity, higher = more binding, comparable within an allelic series)","8.09 upbm affinity estimate (log intensity, higher = more binding, comparable within an allelic series)","12.7 upbm affinity estimate (log intensity, higher = more binding, comparable within an allelic series)","8.73 upbm affinity estimate (log intensity, higher = more binding, comparable within an allelic series)"
CGTAATTA,"12.6 upbm affinity estimate (log intensity, higher = more binding, comparable within an allelic series)","13.5 upbm affinity estimate (log intensity, higher = more binding, comparable within an allelic series)","12.4 upbm affinity estimate (log intensity, higher = more binding, comparable within an allelic series)","12.6 upbm affinity estimate (log intensity, higher = more binding, comparable within an allelic series)","14.3 upbm affinity estimate (log intensity, higher = more binding, comparable within an allelic series)","12 upbm affinity estimate (log intensity, higher = more binding, comparable within an allelic series)","8.47 upbm affinity estimate (log intensity, higher = more binding, comparable within an allelic series)","9.89 upbm affinity estimate (log intensity, higher = more binding, comparable within an allelic series)","11.7 upbm affinity estimate (log intensity, higher = more binding, comparable within an allelic series)","12.7 upbm affinity estimate (log intensity, higher = more binding, comparable within an allelic series)","11.6 upbm affinity estimate (log intensity, higher = more binding, comparable within an allelic series)","9.06 upbm affinity estimate (log intensity, higher = more binding, comparable within an allelic series)","11.5 upbm affinity estimate (log intensity, higher = more binding, comparable within an allelic series)","10.7 upbm affinity estimate (log intensity, higher = more binding, comparable within an allelic series)","11.1 upbm affinity estimate (log intensity, higher = more binding, comparable within an allelic series)","10.2 upbm affinity estimate (log intensity, higher = more binding, comparable within an allelic series)","7.88 upbm affinity estimate (log intensity, higher = more binding, comparable within an allelic series)","7.77 upbm affinity estimate (log intensity, higher = more binding, comparable within an allelic series)","12.7 upbm affinity estimate (log intensity, higher = more binding, comparable within an allelic series)","8.56 upbm affinity estimate (log intensity, higher = more binding, comparable within an allelic series)"
ATTAATTA,"14 upbm affinity estimate (log intensity, higher = more binding, comparable within an allelic series)","13.7 upbm affinity estimate (log intensity, higher = more binding, comparable within an allelic series)","13.3 upbm affinity estimate (log intensity, higher = more binding, comparable within an allelic series)","13.8 upbm affinity estimate (log intensity, higher = more binding, comparable within an allelic series)","14.4 upbm affinity estimate (log intensity, higher = more binding, comparable within an allelic series)","12.5 upbm affinity estimate (log intensity, higher = more binding, comparable within an allelic series)","8.67 upbm affinity estimate (log intensity, higher = more binding, comparable within an allelic series)","10.8 upbm affinity estimate (log intensity, higher = more binding, comparable within an allelic series)","12.1 upbm affinity estimate (log intensity, higher = more binding, comparable within an allelic series)","13.2 upbm affinity estimate (log intensity, higher = more binding, comparable within an allelic series)","12.3 upbm affinity estimate (log intensity, higher = more binding, comparable within an allelic series)","11 upbm affinity estimate (log intensity, higher = more binding, comparable within an allelic series)","12.5 upbm affinity estimate (log intensity, higher = more binding, comparable within an allelic series)","11.6 upbm affinity estimate (log intensity, higher = more binding, comparable within an allelic series)","12.5 upbm affinity estimate (log intensity, higher = more binding, comparable within an allelic series)","11.5 upbm affinity estimate (log intensity, higher = more binding, comparable within an allelic series)","8.37 upbm affinity estimate (log intensity, higher = more binding, comparable within an allelic series)","8.72 upbm affinity estimate (log intensity, higher = more binding, comparable within an allelic series)","13.2 upbm affinity estimate (log intensity, higher = more binding, comparable within an allelic series)","8.88 upbm affinity estimate (log intensity, higher = more binding, comparable within an allelic series)"
AATAATTA,"13 upbm affinity estimate (log intensity, higher = more binding, comparable within an allelic series)","13.5 upbm affinity estimate (log intensity, higher = more binding, comparable within an allelic series)","12.1 upbm affinity estimate (log intensity, higher = more binding, comparable within an allelic series)","13 upbm affinity estimate (log intensity, higher = more binding, comparable within an allelic series)","14.2 upbm affinity estimate (log intensity, higher = more binding, comparable within an allelic series)","11.9 upbm affinity estimate (log intensity, higher = more binding, comparable within an allelic series)","8.63 upbm affinity estimate (log intensity, higher = more binding, comparable within an allelic series)","9.86 upbm affinity estimate (log intensity, higher = more binding, comparable within an allelic series)","11.7 upbm affinity estimate (log intensity, higher = more binding, comparable within an allelic series)","12.8 upbm affinity estimate (log intensity, higher = more binding, comparable within an allelic series)","11.8 upbm affinity estimate (log intensity, higher = more binding, comparable within an allelic series)","9.38 upbm affinity estimate (log intensity, higher = more binding, comparable within an allelic series)","11.6 upbm affinity estimate (log intensity, higher = more binding, comparable within an allelic series)","10.9 upbm affinity estimate (log intensity, higher = more binding, comparable within an allelic series)","11.5 upbm affinity estimate (log intensity, higher = more binding, comparable within an allelic series)","10.6 upbm affinity estimate (log intensity, higher = more binding, comparable within an allelic series)","7.89 upbm affinity estimate (log intensity, higher = more binding, comparable within an allelic series)","8.2 upbm affinity estimate (log intensity, higher = more binding, comparable within an allelic series)","12.5 upbm affinity estimate (log intensity, higher = more binding, comparable within an allelic series)","8.7 upbm affinity estimate (log intensity, higher = more binding, comparable within an allelic series)"
GGTAATTA,"13.1 upbm affinity estimate (log intensity, higher = more binding, comparable within an allelic series)","13.7 upbm affinity estimate (log intensity, higher = more binding, comparable within an allelic series)","12.7 upbm affinity estimate (log intensity, higher = more binding, comparable within an allelic series)","13.2 upbm affinity estimate (log intensity, higher = more binding, comparable within an allelic series)","14.4 upbm affinity estimate (log intensity, higher = more binding, comparable within an allelic series)","12.1 upbm affinity estimate (log intensity, higher = more binding, comparable within an allelic series)","8.47 upbm affinity estimate (log intensity, higher = more binding, comparable within an allelic series)","10 upbm affinity estimate (log intensity, higher = more binding, comparable within an allelic series)","11.8 upbm affinity estimate (log intensity, higher = more binding, comparable within an allelic series)","12.8 upbm affinity estimate (log intensity, higher = more binding, comparable within an allelic series)","11.9 upbm affinity estimate (log intensity, higher = more binding, comparable within an allelic series)","9.54 upbm affinity estimate (log intensity, higher = more binding, comparable within an allelic series)","11.8 upbm affinity estimate (log intensity, higher = more binding, comparable within an allelic series)","11 upbm affinity estimate (log intensity, higher = more binding, comparable within an allelic series)","11.7 upbm affinity estimate (log intensity, higher = more binding, comparable within an allelic series)","10.7 upbm affinity estimate (log intensity, higher = more binding, comparable within an allelic series)","7.94 upbm affinity estimate (log intensity, higher = more binding, comparable within an allelic series)","8.04 upbm affinity estimate (log intensity, higher = more binding, comparable within an allelic series)","12.8 upbm affinity estimate (log intensity, higher = more binding, comparable within an allelic series)","8.62 upbm affinity estimate (log intensity, higher = more binding, comparable within an allelic series)"
ATAATTAT,"12.8 upbm affinity estimate (log intensity, higher = more binding, comparable within an allelic series)","13.7 upbm affinity estimate (log intensity, higher = more binding, comparable within an allelic series)","12.1 upbm affinity estimate (log intensity, higher = more binding, comparable within an allelic series)","12.8 upbm affinity estimate (log intensity, higher = more binding, comparable within an allelic series)","14.5 upbm affinity estimate (log intensity, higher = more binding, comparable within an allelic series)","11.9 upbm affinity estimate (log intensity, higher = more binding, comparable within an allelic series)","8.72 upbm affinity estimate (log intensity, higher = more binding, comparable within an allelic series)","9.85 upbm affinity estimate (log intensity, higher = more binding, comparable within an allelic series)","11.6 upbm affinity estimate (log intensity, higher = more binding, comparable within an allelic series)","12.7 upbm affinity estimate (log intensity, higher = more binding, comparable within an allelic series)","11.8 upbm affinity estimate (log intensity, higher = more binding, comparable within an allelic series)","9.01 upbm affinity estimate (log intensity, higher = more binding, comparable within an allelic series)","11.5 upbm affinity estimate (log intensity, higher = more binding, comparable within an allelic series)","10.8 upbm affinity estimate (log intensity, higher = more binding, comparable within an allelic series)","11.2 upbm affinity estimate (log intensity, higher = more binding, comparable within an allelic series)","10.4 upbm affinity estimate (log intensity, higher = more binding, comparable within an allelic series)","8.04 upbm affinity estimate (log intensity, higher = more binding, comparable within an allelic series)","7.94 upbm affinity estimate (log intensity, higher = more binding, comparable within an allelic series)","12.5 upbm affinity estimate (log intensity, higher = more binding, comparable within an allelic series)","8.79 upbm affinity estimate (log intensity, higher = more binding, comparable within an allelic series)"
